Where “and” joins values, the source holds several entries; their conditions need not be identical. Identical values can stand only once. The panel holds about 79,000 compounds, 15% with a hit somewhere; the sample as a whole holds those more often. A structure can be active in one record and inactive in another. Calls of active or inactive are those of the source. Cut-off read from the data, not from the text of the source: active = growth inhibition above about 70%; inactive = the rest.

Assay [1] in a line: NCI Yeast Anticancer Drug Screen. Data for the rad50 strain (AID 155).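 Note: 0% = growth of vehicle-only cultures of the same strain.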 The following applies: S. cerevisiae rad50 strain growth inhibition, stronger effect = higher value. The essentials: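 Vehicle-treated cultures provide the reference for the growth inhibition reported for compound-exposed, repair-deficient yeast.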
Assay [2] is described as follows: NCI Yeast Anticancer Drug Screen. Data for the mec2-1 strain (AID 157). The conditions noted are these: S. cerevisiae mec2-1 strain, stronger effect = higher value. The essentials:
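Test agents were screened against the mec2-1 yeast strain, with defined DNA repair or cell cycle alteration. Growth was scored as inhibition against vehicle-only controls.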

Assay [3] in a line: NCI Yeast Anticancer Drug Screen. Data for the sgs1 mgt1 strain (AID 161).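 Note: 0% = growth of cultures given vehicle only.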 The following applies: S. cerevisiae sgs1 mgt1 strain, stronger effect = higher value. The essentials:
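Inhibition of yeast growth, normalised to vehicle-treated controls, is reported for a strain bearing genetic alterations in DNA damage repair.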

Assay [4] in a line: NCI Yeast Anticancer Drug Screen. Data for the cln2 rad14 strain (AID 165).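 Note: 0% = growth equal to vehicle treated cultures.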 The following applies: S. cerevisiae cln2 rad14 strain, stronger effect = higher value. The method in brief: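 Growth of compound-exposed yeast (cln2 rad14 genotype) measured and expressed as inhibition relative to vehicle.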
Assay [5] is described as follows: NCI Yeast Anticancer Drug Screen. Data for the bub3 strain (AID 167). The conditions noted are these: S. cerevisiae bub3 mutant strain, stronger effect = higher value. The essentials: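 Mutant yeast screening strain plus compound; vehicle-treated cultures serve as the 0% inhibition reference.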
Assay [6] is described as follows: NCI Yeast Anticancer Drug Screen. Data for the mlh1 rad18 strain (AID 175). The following applies: S. cerevisiae mlh1 rad18 strain growth inhibition, stronger effect = higher value. The essentials: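 In this whole-cell yeast screen, a strain with altered DNA damage repair is challenged with compound, and its growth is measured against matched vehicle-treated controls.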
Setting [7] is: at 5.0 µM (retest, dose inferred, filed as 0.5).
Setting [8] is: at 50.0 µM (retest, dose inferred, filed as 5.0).

For the molecule `CCOC(=O)c1c[nH]c2c(ccc3cccnc32)c1=O`, the growth inhibition in assay [1] (setting [7]) is 10% (inactive) and 5% (inactive); in assay [1] (setting [8]), 64% (inactive) and 66% (inactive); in assay [1] (at 50.0 µM), 38% (inactive) and 38.8% (inactive); in assay [2] (setting [7]), 7% (inactive) and -15% (inactive); in assay [2] (setting [8]), 64% (inactive) and 43% (inactive); in assay [2] (at 50.0 µM), 13.9% (inactive) and 12.2% (inactive). The growth inhibition in assay [3] (setting [7]) is 8% (inactive) and -1% (inactive); in assay [3] (setting [8]), 85% (active) and 56% (inactive); in assay [3] (at 50.0 µM), 10.8% (inactive) and 52.7% (inactive); in assay [4] (setting [7]), 3% (inactive) and -3% (inactive); in assay [4] (setting [8]), 43% (inactive) and 41% (inactive); in assay [4] (at 50.0 µM), 26.9% (inactive) and 24.3% (inactive). Moreover, the growth inhibition in assay [5] (setting [7]) is -3% (inactive) and 4% (inactive); in assay [5] (setting [8]) it was 48% (inactive) and 43% (inactive); in assay [5] (at 50.0 µM), 18.4% (inactive) and 6.8% (inactive); in assay [6] (setting [7]), 2% (inactive) and -1% (inactive); in assay [6] (setting [8]) it was 84% (active) and 79% (active); in assay [6] (at 50.0 µM) it was 37.7% (inactive) and 79.8% (active).
As for `c1ccc(N=c2cnc3c(ccc4ccccc43)o2)cc1`, the growth inhibition in assay [1] (setting [7]) is 97% (active); in assay [1] (setting [8]), 93% (active); in assay [1] (at 50.0 µM), 93.5% (active); in assay [2] (setting [7]), 97% (active); in assay [2] (setting [8]) it was 96% (active); in assay [2] (at 50.0 µM) it was 95.5% (active). The growth inhibition in assay [3] (setting [7]) is 96% (active); in assay [3] (setting [8]), 95% (active); in assay [3] (at 50.0 µM), 94.2% (active); in assay [4] (setting [7]), 99% (active); in assay [4] (setting [8]) it was 98% (active); in assay [4] (at 50.0 µM), 98.6% (active). In addition, the growth inhibition in assay [5] (setting [7]) was 64% (inactive); in assay [5] (setting [8]), 84% (active); in assay [5] (at 50.0 µM) it was 79.2% (active); in assay [6] (setting [7]), 97% (active); in assay [6] (setting [8]), 96% (active); in assay [6] (at 50.0 µM), 96.8% (active).
`Cc1c2cc[n+](C)cc2c(C)c2c1[nH]c1ccccc12`: the growth inhibition in assay [1] (setting [7]) was 28% (inactive); in assay [1] (setting [8]) it was 68% (inactive); in assay [1] (at 50.0 µM), 27.5% (inactive) and 40.4% (inactive); in assay [2] (setting [7]), 18% (inactive); in assay [2] (setting [8]), 22% (inactive); in assay [2] (at 50.0 µM) it was 29.2% (inactive) and -21.1% (inactive). Besides, the growth inhibition in assay [3] (setting [7]) is 28% (inactive); in assay [3] (setting [8]), 36% (inactive); in assay [3] (at 50.0 µM) it was 75.7% (active) and -25% (inactive); in assay [4] (setting [7]), 27% (inactive); in assay [4] (setting [8]), 32% (inactive); in assay [4] (at 50.0 µM), 23.8% (inactive) and 2.8% (inactive). Moreover, the growth inhibition was 12% (inactive) in assay [5] (setting [7]); 31% (inactive) in assay [5] (setting [8]); 62.8% (inactive) and -38.5% (inactive) in assay [5] (at 50.0 µM); 16% (inactive) in assay [6] (setting [7]); 39% (inactive) in assay [6] (setting [8]); 54.5% (inactive) and 26.9% (inactive) in assay [6] (at 50.0 µM).
Regarding `O=C(NNC(=O)c1ccccc1O)c1ccccc1O`, the growth inhibition in assay [1] (setting [7]) was 4% (inactive); in assay [1] (setting [8]), 14% (inactive); in assay [1] (at 50.0 µM), 56.1% (inactive); in assay [2] (setting [7]), 2% (inactive); in assay [2] (setting [8]) it was 34% (inactive); in assay [2] (at 50.0 µM), 37.3% (inactive). Also, the growth inhibition in assay [3] (setting [7]) is 8% (inactive); in assay [3] (setting [8]) it was 32% (inactive); in assay [3] (at 50.0 µM), 61% (inactive); in assay [4] (setting [7]) it was -4% (inactive); in assay [4] (setting [8]), -2% (inactive); in assay [4] (at 50.0 µM), 35.9% (inactive). For the same molecule, the growth inhibition in assay [5] (setting [7]) was 2% (inactive); in assay [5] (setting [8]) it was 19% (inactive); in assay [5] (at 50.0 µM), 74.2% (active); in assay [6] (setting [7]) it was 5% (inactive); in assay [6] (setting [8]), 33% (inactive); in assay [6] (at 50.0 µM) it was 49.8% (inactive).
For the molecule `CSc1ncnc2c1ncn2C1OC(CO)C(O)C1O` (stereo unspecified), the growth inhibition is 2% (inactive) in assay [1] (setting [7]); 9% (inactive) in assay [1] (setting [8]); 8.95% (inactive) and 3.25% (inactive) in assay [1] (at 50.0 µM); -10% (inactive) in assay [2] (setting [7]); -1% (inactive) in assay [2] (setting [8]); 14.7% (inactive) and 17.6% (inactive) in assay [2] (at 50.0 µM). Besides, the growth inhibition was -5% (inactive) in assay [3] (setting [7]); 1% (inactive) in assay [3] (setting [8]); 3.1% (inactive) and -2.35% (inactive) in assay [3] (at 50.0 µM); -1% (inactive) in assay [4] (setting [7]); -3% (inactive) in assay [4] (setting [8]); 38.9% (inactive) and -38.6% (inactive) in assay [4] (at 50.0 µM). The growth inhibition in assay [5] (setting [7]) was -3% (inactive); in assay [5] (setting [8]), -7% (inactive); in assay [5] (at 50.0 µM), 0.05% (inactive) and 13.2% (inactive); in assay [6] (setting [7]), 14% (inactive); in assay [6] (setting [8]) it was 0% (inactive); in assay [6] (at 50.0 µM) it was -10.1% (inactive) and 1.6% (inactive).
Consider `Fc1ccc(NC(=S)SCc2ccc3c(c2)OCO3)cc1`, for which the growth inhibition is 3% (inactive) in assay [1] (setting [7]); 98% (active) in assay [1] (setting [8]); 99% (active) in assay [1] (at 50.0 µM); 1% (inactive) in assay [2] (setting [7]); 99% (active) in assay [2] (setting [8]); 98.5% (active) in assay [2] (at 50.0 µM). For the same molecule, the growth inhibition in assay [3] (setting [7]) is 3% (inactive); in assay [3] (setting [8]), 99% (active); in assay [3] (at 50.0 µM), 99.5% (active); in assay [4] (setting [7]), -13% (inactive); in assay [4] (setting [8]), 95% (active); in assay [4] (at 50.0 µM), 98.5% (active). Also, the growth inhibition in assay [5] (setting [7]) was -8% (inactive); in assay [5] (setting [8]) it was 97% (active); in assay [5] (at 50.0 µM), 98.9% (active); in assay [6] (setting [7]), -4% (inactive); in assay [6] (setting [8]), 95% (active); in assay [6] (at 50.0 µM) it was 99.3% (active).
For the molecule `CC(C)C1=CC23CCC4C(C)(C(=O)O)CCCC4(C)C2CC1C1C(=O)OC(=O)C13` (stereo unspecified), the growth inhibition was 93% (active) in assay [1] (setting [7]); 99% (active) in assay [1] (setting [8]); 99.3% (active) and 99.5% (active) in assay [1] (at 50.0 µM); 96% (active) in assay [2] (setting [7]); 100% (active) in assay [2] (setting [8]); 99.5% (active) and 99.7% (active) in assay [2] (at 50.0 µM). Moreover, the growth inhibition in assay [3] (setting [7]) is 87% (active); in assay [3] (setting [8]) it was 100% (active); in assay [3] (at 50.0 µM), 99.6% (active) and 49.5% (inactive); in assay [4] (setting [7]) it was 85% (active); in assay [4] (setting [8]), 99% (active); in assay [4] (at 50.0 µM), 99% (active) and 98.5% (active). Besides, the growth inhibition was 90% (active) in assay [5] (setting [7]); 99% (active) in assay [5] (setting [8]); 99% (active) and 99.5% (active) in assay [5] (at 50.0 µM); 90% (active) in assay [6] (setting [7]); 99% (active) in assay [6] (setting [8]); 99.4% (active) and 99.5% (active) in assay [6] (at 50.0 µM).

The record behind these values is PubChem BioAssay (NCI).
